In PubChem BioAssay (NCATS):
A number with no mark means an inactive call. Records with an inconclusive call do not appear. Where a call stands in place of a potency, no number is given. Calls of active or inactive are those of the source. Calls follow the shape of the dose curve; as a rule, active = well fitted curve in the direction sought with a large enough effect; inconclusive = small, poorly fitted or top-dose-only effect, or another doubt; inactive = no such curve, though single readings can be large; an effect the other way counts as inactive or inconclusive.

Experiments:
[1] = tested on: Zika virus NS2B-NS3 protease; assay: Primary screen GU AMC qHTS for Zika virus inhibitors (AID 1347154); also: nearly all actives have a fitted effect of over 70% in size; also: potency is read from the fitted curve at half-maximal effect
Outline: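 Fluorogenic AMC-substrate cleavage by noncovalent NS2B-NS3 protease complex (25 nM, pH 8.0 Tris buffer with Tween 20) followed for 15 minutes at room temperature (~20% conversion). Percent inhibition from ex340/em450 signal change, fitted by 4-parameter Hill equation.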

[2] = Confirmatory screen NINDS Rhodamine qHTS for Zika virus inhibitors (AID 1347161); also: nearly all actives have a fitted effect of over 60% in size; also: potency is read from the fitted curve at half-maximal effect;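 as to activity change, negative = inhibition: purified Zika NS2B-NS3 protease with linked NS2B cofactor domain and Rhodamine110 peptide substrate; series mostly up to about 110 µM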
Outline: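 Purified NS2B-NS3 protease with the NS2B hydrophilic domain joined by a flexible linker (25 nM) in 10 mM Tris-HCl pH 8.0, 0.01% Tween 20, preincubated 15 min at RT with compound; Rhodamine110 peptide substrate 1.5 µM; fluorescence change over 15 min; 4-parameter Hill fit.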

[3] = tested on: Zika virus NS2B-NS3 protease (linked); assay: 384 well plate NINDS AMC confirmatory qHTS for Zika virus inhibitors (AID 1347163); also: potency is read from the fitted curve at half-maximal effect; nearly all actives have a fitted effect of over 50% in size
Outline: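 Enzyme (5, 30 or 60 nM final) first met test compounds for ~15 min. The AMC-tagged peptide Ac-VKTGKR-AMC followed at 30 microM. Fluorescence was then recorded at 25 min and scaled against no-enzyme and no-inhibitor wells.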

[4] = Vero cells viability qHTS for Zika virus inhibitors (AID 1347167)
Outline: (§1)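 Luminescent ATP readout (CellTiter Glo) after 30 min at 37 degrees C gives viability; cells in DMEM + 4% FBS were treated 24 to 48 hours with compound, following overnight attachment.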

[5] = HepG2 cells viability qHTS for Zika virus inhibitors (AID 1347168)
Outline: as §1

[6] = qHTS to identify inhibitors of the type 1 interferon - major histocompatibility complex class I in skeletal muscle: primary screen against the NCATS Pharmaceutical Collection (AID 1347407);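 also: luminescence of HiBiT knocked into endogenous HLA-B as interferon-induced MHC class I level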
Outline: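 Immortalized human myoblasts (C25cl48) with HiBiT knocked into endogenous HLA-B*08:01 were stimulated with 4 ng/ml IFN-beta and treated with compounds (8-point, 1:5, top 46 uM final) for 24 h at 37 C; HiBiT lytic luminescence read.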

[7] = molecular target: Protein phosphatase 1D (Homo sapiens) (UniProt O15297); assay: RapidFire Mass Spectrometry qHTS Assay for Modulators of WT P53-Induced Phosphatase 1 (WIP1) (AID 1347424);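 also: amount of dephosphorylated VEPPL-S-QETFS peptide product formed by WIP1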; also: potency is read from the fitted curve at half-maximal effect; as to activity change, negative = inhibition: series mostly up to about 63 µM
Chain of Protein phosphatase 1D (Homo sapiens) (O15297 whole entry, looked up): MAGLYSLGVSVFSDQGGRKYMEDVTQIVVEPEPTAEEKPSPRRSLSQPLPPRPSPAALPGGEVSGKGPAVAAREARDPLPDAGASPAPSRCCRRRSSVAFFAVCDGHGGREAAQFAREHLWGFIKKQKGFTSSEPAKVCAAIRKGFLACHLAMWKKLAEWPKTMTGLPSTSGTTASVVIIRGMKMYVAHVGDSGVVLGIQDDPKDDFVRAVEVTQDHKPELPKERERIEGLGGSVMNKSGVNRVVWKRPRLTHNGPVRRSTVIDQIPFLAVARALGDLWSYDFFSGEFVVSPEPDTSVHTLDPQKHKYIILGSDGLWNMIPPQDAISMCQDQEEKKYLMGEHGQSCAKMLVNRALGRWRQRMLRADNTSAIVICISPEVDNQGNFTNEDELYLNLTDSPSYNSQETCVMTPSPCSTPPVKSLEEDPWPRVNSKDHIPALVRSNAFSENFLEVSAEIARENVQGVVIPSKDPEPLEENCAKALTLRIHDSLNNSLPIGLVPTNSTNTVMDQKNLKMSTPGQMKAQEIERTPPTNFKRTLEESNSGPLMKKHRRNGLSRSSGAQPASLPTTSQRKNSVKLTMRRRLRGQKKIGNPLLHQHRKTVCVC
Outline: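 RapidFire mass spectrometry measured dephosphorylated peptide after 5 min room-temperature reaction of 2 uM VEPPL-pS-QETFS with 10 nM WIP1 (50 mM Tris-HCl pH 7.5, 30 mM MgCl2, 0.1 mM EGTA, BSA), following 1 hr compound preincubation; 1 uM isotope-labelled product standard.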

[8] = Primary qHTS for inhibitors of La Crosse Virus (LACV) - induced cell death in SH-SY5Y cells (AID 1508616);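 also: top concentration of the series differs between compounds; higher means more rescue of cells from virus-induced death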
Outline: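 Cytopathicity rescue screen: compounds pinned onto SH-SY5Y cells, which are then infected with LACV (MOI 0.01) and held 6 days at 37C. Percent activity is scaled between infected DMSO control and uninfected DMSO control.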

[9] = qHTS to identify inhibitors of the type 1 interferon - major histocompatibility complex class I in skeletal muscle: primary screen against the NCATS Mechanism Interrogation Plate v5.0 (MIPE) Libary (AID 1347411); also: nearly all actives have a fitted effect of over 65% in size; also: potency is read from the fitted curve at half-maximal effect
Outline: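 HLA-B HiBit myoblasts, dexamethasone-free medium + 4 ng/ml IFN-b, 24 h compound, 11-pt 1:3 from 46 uM final. Readout: Nano-Glo HiBiT lytic luminescence after 10 min lysis, RT.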

[10] = tested on: Zika virus NS2B-NS3 protease (unlinked complex); assay: Primary screen GU Rhodamine qHTS for Zika virus inhibitors: Unlinked NS2B-NS3 protease assay (AID 1347159); also: nearly all actives have a fitted effect of over 60% in size
Outline: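 Unlinked NS2B/NS3, 25 nM; Rhod110 peptide, 1.5 microM; compounds, up to 114 microM. Reaction run 15 min at RT in 10 mM Tris-HCl pH 8.0, 0.01% Tween 20; kinetic fluorescence change fitted with a 4-parameter Hill model.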

[11] = molecular target: Protein phosphatase 1D (Homo sapiens) (UniProt O15297); assay: Rhodamine-PBP qHTS Assay for Modulators of WT P53-Induced Phosphatase 1 (WIP1) (AID 1347425)
Outline: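 Steps: enzyme with Rh-PBP sensor and compounds, room-temperature incubation of 1 hr, baseline read, addition of VEPPL-pS-QETFS (10 uM final), kinetic fluorescence reads at 525/598 nm. Activity equals final minus baseline signal.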

[12] = molecular target: Lysine-specific demethylase 5B (Homo sapiens) (UniProt Q9UGL1); assay: Optimization screen for KDM5B Histone Demethylases FDH coupled qHTS against the LOPAC library (AID 1347166)
Chain of Lysine-specific demethylase 5B (Homo sapiens) (Q9UGL1 whole entry, looked up): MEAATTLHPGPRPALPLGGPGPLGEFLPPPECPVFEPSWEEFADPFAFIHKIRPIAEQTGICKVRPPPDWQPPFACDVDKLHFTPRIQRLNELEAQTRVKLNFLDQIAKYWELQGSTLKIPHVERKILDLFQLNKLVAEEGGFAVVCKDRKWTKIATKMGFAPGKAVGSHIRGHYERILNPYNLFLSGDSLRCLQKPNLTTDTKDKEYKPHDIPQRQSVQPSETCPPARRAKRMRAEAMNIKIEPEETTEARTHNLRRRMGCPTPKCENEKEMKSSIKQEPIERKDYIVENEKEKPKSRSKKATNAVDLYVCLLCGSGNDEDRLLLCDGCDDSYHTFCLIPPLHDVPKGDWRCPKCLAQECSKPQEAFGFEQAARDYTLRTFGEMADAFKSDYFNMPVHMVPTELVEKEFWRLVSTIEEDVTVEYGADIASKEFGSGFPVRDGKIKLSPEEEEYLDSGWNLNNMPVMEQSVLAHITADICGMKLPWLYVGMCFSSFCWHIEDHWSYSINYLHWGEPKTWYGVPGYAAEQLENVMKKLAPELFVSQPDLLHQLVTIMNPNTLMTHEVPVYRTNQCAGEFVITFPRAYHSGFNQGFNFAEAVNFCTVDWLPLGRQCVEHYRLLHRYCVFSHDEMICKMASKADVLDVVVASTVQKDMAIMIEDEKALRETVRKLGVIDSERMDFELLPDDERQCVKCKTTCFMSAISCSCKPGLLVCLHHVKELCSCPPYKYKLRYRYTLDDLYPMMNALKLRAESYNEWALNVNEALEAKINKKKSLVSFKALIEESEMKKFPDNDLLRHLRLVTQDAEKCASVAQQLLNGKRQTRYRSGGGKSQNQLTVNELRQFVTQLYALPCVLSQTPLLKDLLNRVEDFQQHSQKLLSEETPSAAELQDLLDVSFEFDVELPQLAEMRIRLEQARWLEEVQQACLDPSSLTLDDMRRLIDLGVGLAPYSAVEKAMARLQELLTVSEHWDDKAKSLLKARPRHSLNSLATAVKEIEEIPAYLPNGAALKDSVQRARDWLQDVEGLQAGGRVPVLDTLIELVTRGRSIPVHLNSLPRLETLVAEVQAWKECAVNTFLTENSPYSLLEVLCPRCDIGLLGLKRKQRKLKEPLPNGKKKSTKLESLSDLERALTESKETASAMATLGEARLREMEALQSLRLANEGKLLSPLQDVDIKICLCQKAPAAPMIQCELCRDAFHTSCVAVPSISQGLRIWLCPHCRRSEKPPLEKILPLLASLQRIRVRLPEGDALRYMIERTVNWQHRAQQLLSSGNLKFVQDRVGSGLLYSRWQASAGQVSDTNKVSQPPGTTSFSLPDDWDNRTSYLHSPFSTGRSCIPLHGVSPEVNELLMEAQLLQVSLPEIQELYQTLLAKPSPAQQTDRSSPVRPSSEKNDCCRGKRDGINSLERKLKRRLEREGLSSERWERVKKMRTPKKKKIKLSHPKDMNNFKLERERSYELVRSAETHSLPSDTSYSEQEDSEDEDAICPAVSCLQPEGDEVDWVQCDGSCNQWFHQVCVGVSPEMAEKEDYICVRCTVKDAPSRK
Outline: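 KDM5BDeltaAP (200nM final) in 50mM HEPES pH 7.5, 0.01% Tween-20 was preincubated with compound for 10 min at room temperature. A substrate mix of 12.5uM H3K4Me3, 25uM a-ketoglutarate, ascorbate, Fe2+, NAD+ and formaldehyde dehydrogenase was then added. NADH fluorescence (340/450 nm) was read initially and after 30 min.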

[13] = Validation qHTS assay for inhibitors of Activation Induced Cytidine Deaminase (AID): UDG Counterscreen signal (AID 1347427)
Outline: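 Fluorescence at 560 nm excitation, 665 nm emission reports UDG signal after 250 mM NaOH (2x) addition and 30 min. Enzymes (AID 1 uM, UDG 2 U/mL, at 4/3x) preincubated 10 min with compound, then 4 h with 4x 250 nM DJC20/DJC23 substrate at room temperature.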

[14] = molecular target: Single-stranded DNA cytosine deaminase (Homo sapiens) (UniProt Q9GZX7); assay: Validation qHTS assay for inhibitors of Activation Induced Cytidine Deaminase (AID): AID signal (AID 1347429)
Chain of Single-stranded DNA cytosine deaminase (Homo sapiens) (Q9GZX7 whole entry, looked up): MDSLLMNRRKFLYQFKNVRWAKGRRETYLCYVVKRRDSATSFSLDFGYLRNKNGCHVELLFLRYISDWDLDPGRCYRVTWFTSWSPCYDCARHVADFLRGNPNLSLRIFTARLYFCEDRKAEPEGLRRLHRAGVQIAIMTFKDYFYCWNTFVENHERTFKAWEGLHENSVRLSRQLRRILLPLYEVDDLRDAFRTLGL
Outline: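 AID+UDG coupled FRET deamination; cpds up to 114 uM final; DJC20/DJC23 substrate, 4 hr RT; NaOH stop, 30 min RT; read Ex 540/Em 590.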

For `O=C(Nc1cccc2c(=O)cc(-c3nn[nH]n3)oc12)c1ccc(OCCCCc2ccccc2)cc1`, the Potency [1] was 8.91 µM (active), the Potency [2] was 1.75 µM (active) and the Potency [3] was 28.2 µM (active). The outcome [4] was “inactive”, the outcome [5] was “inactive” and the outcome [6] was “inactive”. For the same compound, the Potency [7] was 15.8 µM (active) and the outcome [8] was “inactive”.
For `O=C(O)C1=CC(O)C(O)[C@H](O)C1` (some centres undefined), the Potency [1] was “inactive” and the Potency [9] was “inactive”.
In the case of `OC(c1cc(C(F)(F)F)nc2c(C(F)(F)F)cccc12)C1CCCCN1` (centres undefined), the Potency [1] is reported as “inactive” and the outcome [4] is reported as “inactive”.
In the case of `Cc1ccc(C2=Nc3ccc(Cl)cc3OC2)cc1`, the Potency [1] is reported as “inactive” and the Potency [9] is reported as “inactive”.
With `CCNC(=O)c1noc(-c2cc(C(C)C)c(O)cc2O)c1-c1ccc(CN2CCOCC2)cc1` the Potency [1] was “inactive”, the Potency [10] was “inactive” and the Potency [9] was 0.0415 µM (active).
For `CN1CCN2c3ncccc3Cc3ccccc3C2C1` (centres undefined), the Potency [1] was “inactive” and the Potency [9] was “inactive”.
In the case of `COc1ccc(-c2ccc3ncc4c(c3c2)n(-c2ccc(N3CCNCC3)c(C(F)(F)F)c2)c(=O)n4C)cn1`, the Potency [1] is reported as 21.5 µM (active), the activity change, negative = inhibition [2] is reported as 14.2% [at 12.7 µM] and the activity change, negative = cytotoxicity [4] is reported as -1.62% [at 4.93 µM]. The activity change, negative = cytotoxicity [5] was -5.65% [at 4.93 µM] and the Potency [9] was 0.147 µM (active).
For `O=C(CO)N1CCC(c2[nH]nc(-c3ccc(Cl)cc3)c2-c2ccncn2)CC1`, the Potency [1] was “inactive”, the Potency [10] was “inactive” and the Potency [9] was “inactive”.
With `C[C@@H]1C[C@H]2[C@@H]3CCC4=CC(=O)C=C[C@]4(C)[C@@]3(F)[C@@H](O)C[C@]2(C)[C@@]1(O)C(=O)CO` the Potency [1] was “inactive”, the outcome [6] was “inactive” and the Potency [9] was “inactive”. For the same compound, the Potency [7] was “inactive”, the outcome [11] was “inactive” and the outcome [8] was “inactive”.
With `C[C@H]1O[C@@H](n2cc(F)c(=O)[nH]c2=O)[C@H](O)[C@H]1O` the Potency [1] was “inactive”, the outcome [12] was “inactive” and the outcome [13] was “inactive”. The outcome [14] was “inactive”.
With `O=C1Nc2ccc(I)cc2C1=Cc1cc(Br)c(O)c(Br)c1` the Potency [1] was 12.1 µM (active), the Potency [2] was 24.8 µM (active) and the outcome [4] was “inactive”. For the same compound, the outcome [5] was “inactive”.
With `Cc1ccccc1-n1c(Cn2nc(-c3cccc(O)c3)c3c(N)ncnc32)nc2cccc(C)c2c1=O` the Potency [1] was “inactive”, the Potency [10] was “inactive” and the Potency [9] was 20.8 µM (active).
In the case of `CN(C)CCOc1cc(-c2cn[nH]c2)ccc1NC(=O)C1COc2ccccc2O1` (centres undefined), the Potency [1] is reported as “inactive”, the Potency [10] is reported as “inactive” and the Potency [9] is reported as “inactive”.
With `C[C@]12CC[C@@H]3c4ccc(O)cc4CC[C@H]3[C@H]1[C@@H](O)[C@@H](O)[C@H]2O` the Potency [1] was “inactive” and the Potency [9] was “inactive”.
For `CC(C)c1onc(-c2c(Cl)cccc2Cl)c1COc1ccc(C=Cc2cccc(C(=O)O)c2)c(Cl)c1`, the Potency [1] was 13.6 µM (active), the Potency [2] was 1.56 µM (active) and the outcome [5] was “inactive”.
With `N#Cc1c(N(CC(=O)O)CC(=O)O)sc(C(=O)O)c1CC(=O)O` the Potency [1] was “inactive” and the Potency [9] was “inactive”.
